# Test results published in PubChem BioAssay (EPA / NIEHS).
# Results filed as inconclusive are left out. Calls of active or inactive are those of the source. How the source made its calls, unless noted: active means hit-call score of the fitted dose curve at least 0.9, where 1 is the maximum; inactive means score below 0.9.
# Columns and labels:
# [1] = IUF_NPC1b_proliferation_BrdU_72hr: Leibniz Research Institute for Environmental Medicine (IUF) 72-hour Neural Progenitor Cell Bromodeoxyuridine (BrdU) Proliferation Assay (NPC1b) (AID 2284207)
# In short: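 Proliferation of primary human neural progenitor cells: 72 h compound treatment at 37C, 5% CO2, pH 7.2-7.6, in EGF/FGF-containing medium. Readout is BrdU uptake (last 16 h) by chemiluminescent ELISA, normalised to DMSO.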
# [2] = CCTE_Mundy_HCI_Cortical_Synap_Neur_Matur_NeuriteSpotCountPerNeuriteLength: CCTE's Synaptogenesis and Neurite Maturation Assay in rat cortical cells for Neurite Spot Count per Neurite Length, Mundy Lab (AID 2284210)
# In short: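 Primary rat cortical neurons, compound exposure DIV 7–12, 288.33 h endpoint. Hoechst, anti-MAP2 and anti-synaptophysin labelling; neurite-associated puncta per neurite length scored by automated imaging relative to DMSO controls.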
# [3] = CCTE_Mundy_HCI_Cortical_Synap_Neur_Matur_BPCount: CCTE's Synaptogenesis and Neurite Maturation Assay in rat cortical cells for Branch Point Count, Mundy Lab (AID 2284211)
# In short: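 Rat primary cortical cultures, AraC added DIV 5; chemicals dosed DIV 7 through DIV 12. Fixed cells stained for MAP2, synaptophysin and Hoechst; neurite branch points counted by automated high-content imaging, fitted relative to DMSO.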
# [4] = CCTE_Mundy_HCI_Cortical_NOG_NeuriteCount: CCTE's Neurite Outgrowth Assay in rat cortical cells for Neurite Count, Mundy Lab (AID 2284212);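 further: cells fixed about two days after chemical exposure began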
# In short: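 Neurite number per cell from high-content imaging of betaIII-tubulin immunostaining, with Hoechst nuclear counterstain.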
# [5] = CCTE_Mundy_HCI_Cortical_NOG_NeuriteLength: CCTE's Neurite Outgrowth Assay in rat cortical cells for Neurite Length, Mundy Lab (AID 2284213);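 further: neurites imaged about 48 to 50 h after chemical exposure began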
# In short: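 Neurite length was read by high-content imaging of βIII-tubulin-labelled neurites in rat primary cortical cultures. Activity was fitted relative to DMSO.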
# [6] = CCTE_Mundy_HCI_Cortical_Synap_Neur_Matur_NeuriteLength: CCTE's Synaptogenesis and Neurite Maturation Assay in rat cortical cells for Neurite Length, Mundy Lab (AID 2284214)
# In short: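 Rat primary cortical cultures, AraC added DIV 5, dosed DIV 7 through DIV 12 […]. Fixed, MAP2/synaptophysin immunostained with Hoechst; neurite length by high-content imaging, fitted in positive direction versus DMSO.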
# [7] = CCTE_Mundy_HCI_Cortical_Synap_Neur_Matur_NeuriteSpotCountPerNeuron: CCTE's Synaptogenesis and Neurite Maturation Assay in rat cortical cells for Neurite Spot Count per Neuron Count, Mundy Lab (AID 2284215)
# In short: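 Developing rat cortical neurons, with glia suppressed by AraC, are exposed to chemicals from DIV 7 to DIV 12. Automated fluorescence imaging of MAP2-labelled neurites and synaptophysin puncta yields a count per neuron, normalised against DMSO wells.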
# [8] = CCTE_Mundy_HCI_Cortical_Synap_Neur_Matur_SynapseCount: CCTE's Synaptogenesis and Neurite Maturation Assay in rat cortical cells for Synapse Count, Mundy Lab (AID 2284218)
# In short: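 Rat primary cortical cultures, AraC at DIV 5, chemical dosing DIV 7 to DIV 12 (288.33 h). Fixed cells stained for MAP2, synaptophysin and Hoechst; synapses per neuron counted by high-content imaging, loss of signal versus DMSO.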
# [9] = CCTE_Mundy_HCI_hN2_NOG_NeuriteLength: CCTE's Neurite Outgrowth Assay in human hN2 cells for Neurite Length, Mundy Lab (AID 2284220; active means hit-call score of the fitted dose curve at least 0.9, where 1 is the maximum)
# In short: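 Plate hNP1-derived neurons, then add chemical 2 h later as a 1/10 dilution. Stain with anti-βIII-tubulin then Alexa Fluor-488 secondary, and image automatically to measure neurite length.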
# [10] = CCTE_Mundy_HCI_hN2_NOG_NeuronCount: CCTE's Neurite Outgrowth Assay in human hN2 cells for Neuron Count, Mundy Lab (AID 2284221; active means hit-call score of the fitted dose curve at least 0.9, where 1 is the maximum)
# In short: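 Read-out is the number of betaIII-tubulin-positive neurons imaged by automated high-content analysis, with DMSO as negative control.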
# [11] = CCTE_Mundy_HCI_Cortical_Synap_Neur_Matur_NeuriteCount: CCTE's Synaptogenesis and Neurite Maturation Assay in rat cortical cells for Neurite Count, Mundy Lab (AID 2284222)
# In short: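 Rat primary cortical cells; AraC added at DIV 5, chemicals dosed with media change at DIV 7 through DIV 12. MAP2/synaptophysin/Hoechst immunostaining, high-content imaging of neurite number; fitted relative to DMSO.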
# [12] = CCTE_Mundy_HCI_Cortical_Synap_Neur_Matur_CellBodySpotCount: CCTE's Synaptogenesis and Neurite Maturation Assay in rat cortical cells for Cell Body Spot Count, Mundy Lab (AID 2284223)
# In short: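 Chemicals were applied to AraC-treated rat primary cortical cells at DIV 7 and measured at DIV 12. Fixed cells were labelled for MAP2, synaptophysin and nuclei, and high-content imaging gave cell body synaptophysin spot counts per neuron relative to DMSO.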
# [13] = UKN4_HCS_LUHMES_cell_viability: Viability Assessment in the University of Konstanz (UKN) Leist Lab Neurite Outgrowth Assay in human LUHMES cells (UKN4) (AID 2284232)
# In short: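 LUHMES precursors differentiated 2 days, replated at 30000 cells/well without cAMP/GDNF, then compound-treated 24 h. Viability from Hoechst H-33342 and calcein-AM live staining (30 min) by high-content fluorescence imaging; bidirectional fit versus DMSO.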
# [14] = UKN2_HCS_IMR90_cell_viability: Viability Assessment in the University of Konstanz (UKN) Leist Lab Neural Crest Cell Migration Assay in human induced IMR90 Pluripotent Stem Cells (UKN2) (AID 2284233);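 further: viability of neural crest cells differentiated from IMR90 iPSC measured by calcein-AM fluorescence imaging; cells exposed to compound for 24 h after a 24 h migration phase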
# In short: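 Human IMR90-derived neural crest cells were allowed to migrate for 24 h into a cell-free zone, then exposed to test chemicals for 24 h. Calcein-AM and Hoechst staining with high-content imaging gave viability, analysed against DMSO baseline.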
# [15] = CCTE_Mundy_HCI_Cortical_NOG_BPCount: CCTE's Neurite Outgrowth Assay in rat cortical cells for Branch Point Count, Mundy Lab (AID 2284237);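 further: branch points counted about two days after chemical exposure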
# In short: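 Measured 50.33 h after dosing, this morphology endpoint uses rat primary cortical cultures labelled for betaIII-tubulin. Branch points are quantified by high-content imaging, with DMSO as negative control and baseline.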
# [16] = CCTE_Mundy_HCI_hNP1_Casp3_7: CCTE's Caspase-Glo 3/7 Assay in human neuroprogenitor cells for Apoptosis, Mundy Lab (AID 2284240)
# In short: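 Apoptosis is scored by activated caspase-3/7 luminescence in WA09-derived neural progenitor cells, measured 26.5 h after chemical dosing. Values represent gain of signal relative to DMSO vehicle.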
# [17] = CCTE_Mundy_HCI_hNP1_CellTiter: CCTE's Cell Titer-Glo 2 Assay in human neuroprogenitor cells for Viability, Mundy Lab (AID 2284241; active means hit-call score of the fitted dose curve at least 0.9, where 1 is the maximum)
# In short: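 Human neural progenitor cells (hNP1, WA09-derived) were plated on poly-L-ornithine/laminin and grown 40 to 44 hours at 37 °C, 5% CO2 before chemical addition. Twenty-four hours later, ATP was measured by CellTiter-Glo luminescence; loss of signal versus DMSO indicates reduced viability.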
# [18] = CCTE_Mundy_HCI_Cortical_Synap_Neur_Matur_NeuronCount: CCTE's Synaptogenesis and Neurite Maturation Assay in rat cortical cells for Neuron Count, Mundy Lab (AID 2284242; active means hit-call score of the fitted dose curve at least 0.9, where 1 is the maximum;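 further: hits reduce neuron count versus DMSO baseline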)
# In short: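 Rat primary cortical cells, AraC added at DIV 5, dosed with media change from DIV 7 to DIV 12. Fixed, Hoechst-stained and immunolabelled for MAP2 and synaptophysin; neuron number counted by high-content imaging, loss fitted versus DMSO.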
# [19] = IUF_NPC2c_oligodendrocyte_migration_120hr: Leibniz Research Institute for Environmental Medicine (IUF) 120-hour Neural Progenitor Cell Migration Assay for Oligodendrocyte Migration (NPC2c) (AID 2284297);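 further: O4-positive oligodendrocyte migration distance divided by radial glia migration distance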
# In short: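 Using fetal brain neural progenitor spheres differentiating in N2 medium at 37C, compounds were present for 120 h. Oligodendrocyte migration distance, normalized to radial glia migration, was measured from imaged O4 staining.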
# [20] = IUF_NPC2a_radial_glia_migration_120hr: Leibniz Research Institute for Environmental Medicine (IUF) 120-hour Neural Progenitor Cell Migration Assay for Radial Glia Migration (NPC2a) (AID 2284298)
# In short: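 Exposure of 0.3 mm primary hNPC spheres runs day 0 to 120 h with a half-volume medium change at day 3. Fixed cells get Hoechst staining; high-content analysis of nuclear positions yields radial glia migration distance per well, compared against DMSO controls.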
# [21] = IUF_NPC2a_radial_glia_migration_72hr: Leibniz Research Institute for Environmental Medicine (IUF) 72-hour Neural Progenitor Cell Migration Assay for Radial Glia Migration (NPC2a) (AID 2284299)
# In short: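 Human fetal neural progenitor spheres (0.3 mm) plated on poly-D-lysine/laminin in N2 differentiation medium and exposed from day 0 at 7 concentrations; radial glia migration distance from sphere edge measured at 72 h on brightfield images, mean of four directions, vs DMSO.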
# [22] = IUF_NPC2b_neuronal_migration_120hr: Leibniz Research Institute for Environmental Medicine (IUF) 120-hour Neural Progenitor Cell Migration Assay for Neuron Migration (NPC2b) (AID 2284300)
# In short: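 Fetal human NPC spheres migrate on PDL/laminin during 120 h compound treatment; neuronal migration distance, glia-normalized, scored versus DMSO control.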
# [23] = IUF_NPC3_neuronal_differentiation_120hr: Leibniz Research Institute for Environmental Medicine (IUF) 120-hour Neuronal Differentiation Assay (NPC3) (AID 2284301)
# In short: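 Single 0.3 mm neurospheres from human fetal cortex were plated in differentiation medium containing test compound. Medium was half-replaced on day 3. After 120 h cells were fixed, immunostained and imaged, and neuronal fraction was scored against DMSO control.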
# [24] = IUF_NPC5_oligodendrocyte_differentiation_120hr: Leibniz Research Institute for Environmental Medicine (IUF) 120-hour Oligodendrocyte Differentiation Assay (NPC5) (AID 2284304; active means hit-call score of the fitted dose curve at least 0.9, where 1 is the maximum;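 further: primary human fetal neural progenitor spheres plated to migrate and differentiate; share of O4-positive cells among Hoechst nuclei found by CNN image analysis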)
# In short: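 After plating on poly-D-lysine/laminin, fetal-derived hNPC spheres differentiated for 120 h at 37C in compound-containing N2 medium, refreshed by half on day 3. O4 immunostaining over Hoechst nuclei in the migration zone gave oligodendrocyte percentage relative to DMSO.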
# [25] = IUF_NPC4_neurite_area_120hr: Leibniz Research Institute for Environmental Medicine (IUF) 120-hour Neuronal Morphology Assay for Neurite Area (NPC4) (AID 2284305; active means hit-call score of the fitted dose curve at least 0.9, where 1 is the maximum)
# In short: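 Neurite area is read out as the mean pixel area, excluding nuclei, of skeletonized TUBB3-positive neurons imaged after 120 h. Primary human neural progenitor spheres differentiated on poly-D-lysine/laminin with compound present from day 0. Activity was referenced to DMSO controls.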
# [26] = IUF_NPC2-5_cytotoxicity_72hr: Cytotoxicity Assessment at 72 hours in the Leibniz Research Institute for Environmental Medicine (IUF) Neural Progenitor Cell Migration and Differentiation Assay for Cytotoxicity (NPC2-5) (AID 2284306; active means hit-call score of the fitted dose curve at least 0.9, where 1 is the maximum;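 further: LDH release into supernatant measured by resorufin fluorescence marking membrane damage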)
# In short: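 Membrane integrity loss was scored from fluorescence (RFU) of resorufin generated by LDH in culture supernatant, 72 h after dosing. Differentiating human progenitor spheres received seven serial compound concentrations alongside a solvent control.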
# [27] = IUF_NPC2-5_cytotoxicity_120hr: Cytotoxicity Assessment at 120 hours in the Leibniz Research Institute for Environmental Medicine (IUF) Neural Progenitor Cell Migration and Differentiation Assay (NPC2-5) (AID 2284307; active means hit-call score of the fitted dose curve at least 0.9, where 1 is the maximum)
# In short: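 Membrane-integrity loss is quantified by LDH in supernatant after five days of exposure of migrating, differentiating human fetal NPC spheres; seven serially diluted concentrations are tested with DMSO kept at or below 0.1%.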
# [28] = IUF_NPC2-5_cell_number_120hr: Cell Number Assessment at 120 hours in the Leibniz Research Institute for Environmental Medicine (IUF) Neural Progenitor Cell Migration and Differentiation Assay (NPC2-5) (AID 2284308);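 further: count of Hoechst-stained nuclei in migration zone around plated human neural progenitor spheres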
# In short: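 Seven-point serial dilutions plus solvent control were applied to plated 0.3 mm hNPC spheres at differentiation start, with medium half-replaced at day 3. Nuclei positive for Hoechst in the migration zone were enumerated at 120 h.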
# [29] = IUF_NPC2-5_viability_120hr: Viability Assessment at 120 hours in the Leibniz Research Institute for Environmental Medicine (IUF) Neural Progenitor Cell Migration and Differentiation Assay (NPC2-5) (AID 2284312)
# In short: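 Alamar blue resorufin fluorescence read after 5 days of differentiation, with compound present from day 0 and replenished at day 3. Primary hNPC spheres on laminin-coated plates, 37C; seven concentrations plus solvent control, fitted against DMSO.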
# [30] = IUF_NPC1_cytotoxicity_72hr: Cytotoxicity Assessment at 72 hours in the Leibniz Research Institute for Environmental Medicine (IUF) Neural Progenitor Cell Proliferation Assay (NPC1) (AID 2284332; active means hit-call score of the fitted dose curve at least 0.9, where 1 is the maximum;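 further: rising LDH signal means more cytotoxicity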)
# In short: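 Human fetal neural progenitor spheres (0.3 mm) in EGF/FGF proliferation medium, 37C, exposed 72 h without renewal. LDH release in supernatant read by resorufin fluorescence; gain of signal scored relative to dynamic range.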
structure (smiles),measurement,setting,value
Brc1ccc(Oc2ccc(Br)cc2Br)c(Br)c1,outcome,[1],inactive
same,AC50,[2],4.11 µM (active)
same,AC50,[3],3.98 µM (active)
same,AC50,[4],23.6 µM (active)
same,AC50,[5],25.2 µM (active)
same,AC50,[6],4.59 µM (active)
same,AC50,[7],8.25 µM (active)
same,AC50,[8],8.79 µM (active)
same,AC50,[9],8.87 µM (active)
same,AC50,[10],4.6 µM (active)
same,AC50,[11],5.14 µM (active)
same,outcome,[12],inactive
same,AC50,[13],41.5 µM (active)
same,outcome,[14],inactive
same,AC50,[15],25.6 µM (active)
same,outcome,[16],inactive
same,outcome,[17],inactive
same,AC50,[18],7.42 µM (active)
same,outcome,[19],inactive
same,outcome,[20],inactive
same,outcome,[21],inactive
same,outcome,[22],inactive
same,outcome,[23],inactive
same,AC50,[24],10.4 µM (active)
same,outcome,[25],inactive
same,outcome,[26],inactive
same,outcome,[27],inactive
same,outcome,[28],inactive
same,outcome,[29],inactive
same,outcome,[30],inactive
